Screening results from PubChem BioAssay.
APE1 inh: blocks human APE1 abasic DNA cleavage | P27695 | recombinant APE1, TAMRA/BHQ-2 abasic DNA cleavage fluorescence | Potency, µM (series often up to 65.8 µM), for inactives: at the top dose activity change, negative = inhibition, usual class: inhibitors | actives 0.35% (n = 350,000) | AID 2517;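 further: plate controls were vehicle for no effect and reference inhibitor for full effect; nearly all actives have a fitted effect of over 55% in size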
Target sequence (P27695 whole entry, looked up): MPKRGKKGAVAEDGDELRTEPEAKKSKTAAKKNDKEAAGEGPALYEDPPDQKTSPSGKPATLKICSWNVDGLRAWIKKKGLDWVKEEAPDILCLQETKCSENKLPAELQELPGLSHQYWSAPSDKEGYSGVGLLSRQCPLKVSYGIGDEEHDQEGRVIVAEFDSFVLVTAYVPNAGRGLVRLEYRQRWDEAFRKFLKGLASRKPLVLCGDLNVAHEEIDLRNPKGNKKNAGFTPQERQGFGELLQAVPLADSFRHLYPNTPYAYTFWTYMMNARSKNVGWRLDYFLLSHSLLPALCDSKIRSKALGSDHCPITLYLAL
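Compound pre-exposure to 0.75 nM APE1, 15 min at ambient temperature. Reaction initiated with 50 nM TAMRA/BHQ-2 THF substrate, read immediately in kinetic mode, 525 nm excitation, 598 nm emission.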
BLM helicase inh: blocks DNA unwinding by human BLM helicase. P54132. recombinant BLM DNA unwinding, fluorescence dequenching. Potency, µM (series often up to 56.1 µM), for inactives: at the highest dose activity change, negative = inhibition, usual class: inhibitors. actives 0.2% (n = 350,000). AID 2528;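 further: plate controls were vehicle for no effect and no enzyme for full effect; nearly all actives have a fitted effect of over 35% in size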
FEN1 inh-1: blocks human flap endonuclease 1 | AID 588795 | Recombinant FEN1 flap cleavage, fluorescence, 15 min | actives 0.35% (n = 390,000) | Potency, µM (series often up to 114 µM), without a hit: at the highest dose activity change, negative = inhibition, hits mostly inhibitors | P39748; further: on the % scale 0 is the no-effect control and ±100 the full control effect; nearly all actives have a fitted effect of over 65% in size
Target sequence (P39748 whole entry, looked up): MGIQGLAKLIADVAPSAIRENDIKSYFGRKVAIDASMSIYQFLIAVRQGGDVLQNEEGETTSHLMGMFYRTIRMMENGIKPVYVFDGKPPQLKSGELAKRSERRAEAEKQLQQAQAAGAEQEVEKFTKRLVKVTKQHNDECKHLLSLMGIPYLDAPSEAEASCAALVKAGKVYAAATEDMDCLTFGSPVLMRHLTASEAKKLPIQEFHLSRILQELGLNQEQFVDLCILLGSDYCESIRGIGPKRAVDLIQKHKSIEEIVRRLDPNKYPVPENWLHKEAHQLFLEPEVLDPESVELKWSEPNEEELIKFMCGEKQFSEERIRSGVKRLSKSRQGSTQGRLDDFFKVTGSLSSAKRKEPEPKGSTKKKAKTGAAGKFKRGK
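Potency values derive from four-parameter Hill fits of normalized qHTS data. The reaction used 10 nM FEN1 preincubated 15 min at room temperature with compound, then 50 nM DNA substrate, read at 0 and 15 min.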
PGK inhibitor: inhibitors of T. brucei phosphoglycerate kinase | Potency, µM (doses to about 57.5 µM), without a hit: at the highest dose activity change, negative = inhibition, usual class: inhibitors | P07378 | actives 0.043% (n = 380,000) | AID 602233 | PGK/GAPDH coupled, Kinase-Glo luminescence, 60 min; further: on the % scale 0 is the no-effect control and ±100 the full control effect; nearly all actives have a fitted effect of over 60% in size
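Recombinant glycosomal PGK reaction used 1,3-bisphosphoglycerate generated in-well by GAPDH (100nM final) in 100mM TEA pH 7.6, 5mM MgCl2, 0.01% Tween-20. After 60 minutes at room temperature, ATP was read by Kinase-Glo Plus luminescence end-point.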
RECQ1 helicase: RECQ1 (human) helicase inhibition | P46063 | RECQ1 DNA unwinding, red fluorescence kinetic read | Potency, µM (series often up to 57.3 µM), for the others: at the top dose activity, negative = inhibition, actives largely listed as inhibitors | actives 0.54% (n = 240,000) | AID 2549;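 further: plate controls were vehicle for no effect and no enzyme for full effect; nearly all actives have a fitted effect of over 30% in size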
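50 nM RECQ1T1 preincubated 15 min with compound in Tris pH 8.0 buffer with MgCl2, DTT, Tween-20 and 2.5 ug/ml poly(dI-dC); started with 200 nM TAMRA/BHQ-2 forked duplex and 2 mM ATP. Unwinding read as fluorescence (525/598 nm), two reads 2 h apart.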
FEN1 inh-2: confirmation of human FEN1 inhibitors; shares compounds with FEN1 inh-1; FEN1 flap cleavage, TAMRA/BHQ2 fluorogenic DNA substrate; Potency, µM, usual class: inhibitors; actives 79% (n = 880); further: nearly all actives have a fitted effect of over 60% in size
* hit, by the source's call; i = inactive; u = inconclusive; x = no result given. This is a sample that favours compounds with a hit; in the whole collection about 0.74% have one here. The call rests on the fitted dose curve; in most records, active means well fitted curve in the direction sought with a large enough effect; inconclusive means small, poorly fitted or top-dose-only effect, or another doubt; inactive means no such curve, though single readings can be large; an effect the other way counts as inactive or inconclusive. Potency means the concentration at half of the fitted maximal effect.

SMILES	APE1 inh	BLM helicase inh	FEN1 inh-1	PGK inhibitor	RECQ1 helicase	FEN1 inh-2
O=C(c1cccc(F)c1)N1CCC2(CCN(Cc3nccs3)CC2)CC1	4%	4%	x	x	-9%	x
COc1cc(/C=C2/SC(=S)N(Cc3ccccc3)C2=O)ccc1O	-8%	-20%	u	-15%	x	85*
Cc1ccccc1-c1nc(NCc2cccs2)c2ccccc2n1	u	-14%	x	x	-14%	x
COc1cc(C2(O)CCCCC2C)cc(OC)c1OC (stereo not given)	7%	6%	-1%	-2%	-15%	x
COc1ccc(Cl)cc1NC(=O)c1cnc2sccn2c1=O	0%	0%	3%	-2%	-14%	x
CN(C)S(=O)(=O)c1cccc(C(=O)Nc2ccc(C(=O)Nc3cccc(S(N)(=O)=O)c3)cc2)c1	5%	x	-8%	-7%	x	x
CC(=O)Nc1ccccc1C(F)(F)F	1%	1%	-2%	-6%	i	x
O=C(OCc1nnc(-c2ccccc2)o1)c1ccc([N+](=O)[O-])s1	u	x	u	-16%	x	4.8*
CCCCCC(O)CCC(=O)NNC1=CC(=O)CC(C)(C)C1 (stereo not given)	2%	0%	6%	-6%	i	x
COc1ccc(S(=O)(=O)N2CCOCC2)cc1NC(=O)COC(=O)c1[nH]c(C)c(C(C)=O)c1C	-3%	x	-4%	1%	x	x
CCOc1cc(/C=C2\SC(=S)N(NC(=O)c3cccnc3)C2=O)ccc1O	u	-7%	u	-17%	18µM*	85*
O=C(CSc1ccsc1[N+](=O)[O-])Nc1cc(F)ccc1F	1%	u	u	u	-4%	x
COc1cccc(-c2cc(=O)c3ccccc3o2)c1N	u	-2%	x	x	-2%	x
CN(Cc1nccs1)C(=O)C1CCC(=O)N(CCc2ccc(Cl)cc2)C1 (stereo not given)	-3%	-2%	-2%	-4%	x	x
CCOc1ccccc1NC(=O)CSc1nc2ccccc2c2nc(CCn3cncc3C)nn12	x	-5%	-25%	13%	x	u
NS(=O)(=O)c1ccc(-c2ccc(C=O)o2)cc1	1%	-3%	-4%	-8%	-4%	x
COc1ccc(CCNc2c3ccccc3nc3ccccc23)cc1OC	u	91%	50µM*	4%	-2%	u
N#C/C(=C\c1ccc(O)c(O)c1)C(=O)Nc1cccc2ncccc12	3µM*	13µM*	45µM*	u	x	u
COCCCn1c(=NC(=O)c2ccccc2)c(C#N)cc2c(=O)n3cccc(C)c3nc21	-4%	-7%	-2%	-4%	6%	x
CN(C)CCCN1C(=O)c2cccc3c([N+](=O)[O-])ccc(c23)C1=O	-16%	105%	50µM*	-1%	i	34*
O=S1(=O)N=C(N/N=C/c2ccco2)c2ccccc21	-4%	2%	11%	2%	-6%	x
Cc1ccc(S(=O)(=O)Nc2cc(C)c(O)cc2C)cc1	0%	-7%	-11%	2%	i	x
COc1cc(OC)c(-c2c3cc(O)c(=O)cc-3oc3cc(O)c(O)cc23)cc1OC	25µM*	-27%	50µM*	u	10µM*	34*
COc1ccc(Nc2c3ccccc3nc3ccccc23)cc1	-35%	-7%	u	-2%	x	30*
O=C(O)c1ccc(-c2ccc(/C=c3/sc4nc5ccccc5n4c3=O)o2)cc1Cl	9.5µM*	u	13µM*	10µM*	x	u
SMILES	APE1 inh	BLM helicase inh	FEN1 inh-1	PGK inhibitor	RECQ1 helicase	FEN1 inh-2
CCn1c(=O)c(C(=O)NNC(=O)c2ccccc2)c(O)c2ccccc21	46%	-18%	3%	-1%	x	x
COc1cc(/C=C2/SC(=S)N(c3c(C)n(C)n(-c4ccccc4)c3=O)C2=O)ccc1O	-10%	-9%	u	u	22µM*	u
O=C1/C(=C\c2cc([N+](=O)[O-])ccc2O)SC(=S)N1Cc1ccc(Cl)cc1	u	32µM*	22µM*	x	x	38*
O=C(CSc1ccccc1)Nc1nc2ccccc2[nH]1	-3%	-8%	3%	0%	-1%	x
COc1ccc(Nc2nc(N3CCCC3)c3ccccc3n2)cc1	-3%	-8%	u	-7%	-20%	34*
O=C(Nc1ccc2[nH]c(=O)[nH]c2c1)c1ccc([N+](=O)[O-])o1	-25%	x	-24%	-15%	x	43*
CCCN1CCN(CCCNC(=O)c2cc3c(Cl)nc4ccccc4c3s2)CC1	x	187%	45µM*	-4%	x	u
COc1ccc(-n2c(CNc3ccc(C)cc3)nnc2SCC(=O)Nc2nc(-c3ccccc3)cs2)cc1	-6%	-3%	3%	i	i	x
CC1CCC(NCC(=O)Nc2cccc(S(N)(=O)=O)c2)CC1 (stereo not given)	-2%	2%	14%	5%	-2%	x
CCOc1cc(/C=C2\N=C(SCC)SC2=O)cc([N+](=O)[O-])c1OC(C)=O	2%	-6%	u	-21%	-19%	x
COc1ccc(-c2cc(=O)c3c(O)cc(OC4OC(COC5OC(C)C(O)C(O)C5O)C(O)C(O)C4O)cc3o2)cc1O (stereo not given)	28%	x	50µM*	4%	x	u
CCC(=O)NC(Nc1sc2c(c1C(=O)OC)CCCC2)(C(F)(F)F)C(F)(F)F	-1%	-1%	4%	i	-5%	x
O=C(NC1CCCCC1)c1cc2nc(-c3ccco3)cc(C(F)(F)F)n2n1	4%	-2%	9%	-8%	-4%	x
COc1ccc(S(=O)(=O)N2CCOCC2)cc1NC(=O)COC(=O)c1ccc([N+](=O)[O-])s1	u	x	-20%	-5%	x	6.7*
Cc1cccc(C)c1NC(=O)COC(=O)c1ccc([N+](=O)[O-])o1	u	-4%	u	i	-8%	13*
Cc1nc2ccc(N=NN(C)C)cc2[nH]1	0%	-4%	-25%	-10%	11%	x
COc1ccc(OCCn2cc(/C=N/NC(=O)c3ccncc3)c3ccccc32)cc1	3%	-13%	-10%	2%	-25%	x
CC(C)(C)OC(=O)NCC(=O)N1CCC(C(=O)O)CC1	-3%	-1%	-1%	-1%	i	x
NS(=O)(=O)c1ccc(CCNC(=O)COC(=O)c2ccc([N+](=O)[O-])o2)cc1	-42%	x	u	-5%	x	11*
Cc1ccnc(SC2CC(=O)N(c3ccc([N+](=O)[O-])cc3)C2=O)n1 (stereo not given)	34%	-5%	3%	-10%	x	x
COc1cc(C(=O)N/N=C/c2ccc3c(c2)c2ccccc2n3C)ccc1O	10%	-7%	-24%	7%	x	x
